TAR Tat displ: HIV-1 TAR-Tat binding disruption; HIV-1 TAR RNA, Tat peptide displacement FRET; hits give high values; 0.6% of 100,000 active; z-score (concentration not given with the values); active = z-score of 3 or more in at least 2 runs
CDC25B-CDK2 inh: human CDC25B-CDK2/CyclinA binding inhibition; AID 1259370; 0.72% of 94,000 active; HTRF CDC25B-CDK2/CyclinA binding, anti-His/anti-Flag; hits give high values; z-score (concentration not given with the values); in the data active = z-score above about 3.2
An asterisk follows results filed as active; nt = no result shown; ! = a repeat was not active. An excerpt weighted towards active compounds, which were near 0.93% of everything screened.

SMILES | TAR Tat displ | CDC25B-CDK2 inh
O=c1oc2c(O)c(O)cc3c(=O)oc4c(O)c(O)cc1c4c23 | 30.6*! | nt
O=C1N(Cc2ccc(Cl)cc2)c2ccccc2S(=O)(=O)N1Cc1ccc(F)cc1 | 1.24 | nt
Brc1cccc(C2Nc3cccc4cccc(c34)N2)c1 | 1.61 | -0.96
CC(=O)/C=C\[C@@H]1[C@@]2(C)CCCC(C)(C)C2CC[C@@]1(C)O (stereo partly specified) | 2.79 | nt
O=C(CSc1nc2c(c(=O)[nH]1)CCCC2)Nc1ccccc1F | 14.6* | -1.64
CN1CCc2c(sc(-n3cccc3)c2C#N)C1 | -4.81 | 4
Cc1cccc2c3c(ccc12)C1=C(C(=O)C3=O)[C@@H](C)CO1 | 16.8* | nt
CCC1Nc2c(sc3nc(C)cc(COC)c23)C(=O)N1Cc1ccco1 (stereo unspecified) | -2.41 | -0.6
O=C(O)c1cc2ncc(Br)cn2n1 | 17.9* | nt
CCOc1ccc(C2CC(=O)N3CN(CCO)CSC3=C2C#N)cc1 (stereo unspecified) | 1.28 | 0.17
Cc1ccccc1N1CSC2=C(C#N)C(c3ccc(Cl)cc3)CC(=O)N2C1 (stereo unspecified) | -2.59 | 2
CC1(C(=O)NC2CCCCC2)Cn2c(cc3occc32)C(=O)N1C1CCCCC1 (stereo unspecified) | 2.17 | nt
O=C1c2ccccc2-c2onc3c(N4CCOCC4)cc(Nc4cccc(F)c4)c1c23 | 0.23 | 0.54
C=CCNC(=O)c1ccc(NC(=O)C2=C(C)OCCS2)cc1 | 0.29 | nt
CNC[C@H](O)c1ccc(O)c(O)c1 | nt | -1.71
O=C(O)c1ccc2nc(-c3ccccc3)c(-c3ccccc3)nc2c1 | 1.38 | 1.33
O=C(O)CN(CC(=O)O)CC(=O)O | nt | 3.65*
COc1ccc(C(=O)CC(C(=O)c2ccccc2)c2ccccc2)cc1 (stereo unspecified) | nt | -1.45
COc1ccc(Br)cc1CNC(=O)Cn1nc(C)n2c(cc3occc32)c1=O | 1.1 | 11.9*
O=C(CSc1nc2c(c(=O)[nH]1)CCCC2)Nc1ccccc1Cl | 0.06 | -1.71
Nc1n[nH]c(-c2ccc(Br)cc2)n1 | 0.4 | -1.04
CCOC(=O)c1c(NC(C)=O)c2c3c(sc2n1Cc1cn2ccccc2n1)CCCC3 | 1.7 | nt
Cc1c(C(=S)Nc2ccccc2)sc2ccccc12 | nt | -1.28
Cc1sc(-c2c[nH]c3ccccc23)nc1-c1c[nH]c2ccccc12 | nt | 17.7*
Cc1cc2c3c([nH]c2cc1S(=O)(=O)Nc1ccccc1)CCCC3=O | -1.3 | nt
SMILES | TAR Tat displ | CDC25B-CDK2 inh
Cc1oc(-c2ccc(Cl)cc2)cc1-c1nn2c(-c3ccco3)nnc2s1 | 1.43 | -1.29
CC1CCC(NC(=O)C2(C)Cn3c(cc4occc43)C(=O)N2CCN2CCOCC2)CC1 (stereo unspecified) | 2.24 | nt
CC(C)C[C@@H](C=O)NC(=O)[C@H](CC(C)C)NC(=O)[C@H](CC(C)C)NC(=O)OCc1ccccc1 | 3.88*! | nt
Cc1cc2c(n1-c1ccc(C(=O)O)cc1)CCCC2 | 1.28 | -0.92
CC1CCN(c2c(NCC3CCC(C(=O)NC4CCCCC4C)CC3)c(=O)c2=O)CC1 (stereo unspecified) | nt | 0.53
CCOc1ccc(C2/C(=C(/O)c3ccc(C)cc3)C(=O)C(=O)N2c2cccnc2)cc1 (stereo unspecified) | -0.47 | 0.11
Cn1c(=O)c2c(c3ccccc31)OC(=O)CC2c1ccco1 (stereo unspecified) | 14.2* | -0.48
CC1=CC(=O)N(c2nc(-c3ccc(Cl)cc3)cs2)C1=O | nt | -1.32
N#CC1=C2SCN(Cc3ccco3)CN2C(=O)CC1c1cccc(OCc2ccccc2)c1 (stereo unspecified) | -1.2 | 3.42*
COc1cccc(-n2c(C)c(C)c3c2ncn2nc(-c4ccc(N(C)C)cc4)nc32)c1 | 1.64 | -2.69
COC(=O)c1ccc(C2/C(=C(/O)c3ccc(C)cc3)C(=O)C(=O)N2c2cccnc2)cc1 (stereo unspecified) | 0.97 | 12.2*
c1coc(CSc2nc3ccccc3n3cnnc23)c1 | 0.06 | -0.38
COc1ccc(-c2ccc3c(n2)sc2c(O)cc(=O)[nH]c23)cc1OC | 5.14 | -0.51
COc1ccc(C2/C(=C(\O)c3ccc(Cl)cc3)C(=O)C(=O)N2c2cccnc2)cc1OC (stereo unspecified) | 1.15 | -3.66
COc1ccc(Nc2cc(N3CCC(=O)CC3)c3noc4c3c2C(=O)c2ccccc2-4)cc1 | -0.22 | 0.9
Cn1cccc1CNCCSc1nnnn1-c1ccccc1 | 0.52 | 0.33
CN(C)c1ccc(C2Nc3cccc4cccc(c34)N2)cc1 | 1.52 | -0.66
COc1ccc(Nc2nc(-c3ccccn3)cs2)cc1 | 1.61 | -1.76
CCC(=O)Nc1ccc2nc(SCC(N)=O)sc2c1 | -0.15 | -1.72
O=c1c(O[C@@H]2O[C@H](CO)[C@@H](O)[C@H](O)[C@H]2O)c(-c2ccc(O)c(O)c2)oc2cc(O)cc(O)c12 | 28.1* | nt
CCC1=NN(c2ccccc2)C(=O)C1 | -0.73 | 10.1*
CNc1nc2[nH]c(=O)cc(O)c2s1 | -1.51 | 1.8
CCOC(=O)CNc1ccc(C(F)(F)F)cc1 | nt | -1.05
CC(C)CC(C(=O)Nc1ccc(Br)cc1F)N1Cc2ccccc2C1=O (stereo unspecified) | -0.4 | nt
CCNc1nc2[nH]c(=O)cc(O)c2s1 | -0.15 | 10.6*
SMILES | TAR Tat displ | CDC25B-CDK2 inh
N#CC1=C2SCN(c3ccc(Cl)cc3)CN2C(=O)CC1c1ccccc1 (stereo unspecified) | -1.7 | 7.35*
O=C1CC(N2CCN(Cc3ccc(Cl)cc3)CC2)C(=O)N1c1ccc(Cl)cc1 (stereo unspecified) | nt | -0.42
O=C(NCCN1CCCC1)C1=Cc2sc3c(c2CS1)CCCC3 | 2.15 | nt
CN1CCc2c(sc3c2C(=O)NC(c2ccc(O)c(O)c2)N3)C1 (stereo unspecified) | 12.6* | -0.12
COc1cc(C2C3=C(Nc4nc(N)[nH]c(=O)c42)c2ccccc2C3=O)ccc1O (stereo unspecified) | 5.64* | 2.72
COc1cc(OC)cc(C(=O)Nc2sc3c(c2C(N)=O)CCCC3)c1 | nt | -0.63
CCc1ccc(-c2cc(C)no2)cc1S(=O)(=O)N1CCCc2ccccc21 | -0.76 | nt
Cc1nnsc1C(=O)Nc1c(C(=O)c2ccccc2)oc2ccccc12 | -0.42 | -1.51
CC(C)=CCC/C(C)=C/CC/C(C)=C/CC/C(C)=C/CC/C(C)=C/CC/C(C)=C/CC/C(C)=C/CC/C(C)=C/CC/C(C)=C/CO | 31.6* | nt
c1cnc2sc(N3CCC4(CC3)OCCO4)nc2c1 | nt | -2.25
NC(=O)Cn1c(=O)n(Cc2nc(-c3ccccc3)no2)c(=O)c2ccccc21 | 0.12 | nt
O=c1cc2nc(-c3ccco3)nc(SCc3cc(=O)n4nc(C5CCCCC5)sc4n3)n2[nH]1 | 3.34* | nt
Cc1cc(C)n(CCCO)c(=O)c1C#N | 0.5 | 1.01
Nc1ncc(C2=C(Cl)C(O)C(Cl)=C(Cl)C2O)s1 (stereo unspecified) | nt | 20.3*
COCCN1CCn2c(nc3cc(NC(=O)NC4CCCCC4)ccc32)C1 | -0.33 | 7.05*
C#CCN1C(=O)C(O)(CC(=O)c2ccccc2)c2ccccc21 (stereo unspecified) | nt | -1.35
COc1ccc(Nc2nc3c4ccccc4n(C(C)=O)c3s2)cn1 | 0.35 | 13.9*
O=C1CC(C(=O)Nc2ccc(Cl)cc2)n2ncnc2N1 (stereo unspecified) | 0.9 | 3.92*
CCn1ncc(C2=NOC(C(=O)Nc3ccc(F)cc3F)C2)c1C (stereo unspecified) | 1.6 | -1.06
CSc1ccc(C2CC(=O)N3CN(Cc4ccco4)CSC3=C2C#N)cc1 (stereo unspecified) | 0.97 | 1.96
CCCCOC(=O)C1=C(C)NC2=C(C(=O)CC(c3ccccc3)C2)C1c1ccco1 (stereo unspecified) | 1.55 | 1.35
CC(c1ccccc1)N1CSC2=C(C#N)C(c3cccs3)CC(=O)N2C1 (stereo unspecified) | 9.76* | 4.42*
Cc1ccc2nc(NC(=O)C(Cc3c[nH]c4ccccc34)NC(=O)OCc3ccccc3)sc2c1 (stereo unspecified) | nt | -1.21
O=c1c(NCc2ccc3c(c2)OCO3)c(-c2ccccc2)c1=O | 0.41 | nt

High-throughput results as filed in PubChem BioAssay.
